Mm-Cpn inhibitor: M. maripaludis TRiC chaperonin inhibition | purified Mm-Cpn ATPase, ADP Transcreener TR-FRET | Potency, µM (series often up to 76.9 µM), without a hit: at the highest dose activity, negative = inhibition, most hits filed as inhibitors | 330,000 compounds, 0.031% hits | AID 504842; further: on the % scale 0 is the no-effect control and ±100 the full control effect; nearly all actives have a fitted effect of over 80% in size
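Measured: ADP formation by purified Mm-CPN. Conditions: 25 nM protein, 10 uM ATP, Tris pH 7.4 with Mg2+, K+ and DTT, 37°C for 30 min. Detection: Transcreener HTRF after 30 min at room temperature.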
ClpP mod: qHTS Assay for Activators of ClpP; ATP-dependent Clp protease proteolytic subunit (Bacillus subtilis (strain 168)), P80244; purified B. subtilis ClpP, FRET peptide cleavage, 20 min; Potency, µM (highest dose often 57.5 µM), for the others: at the top dose activity change, negative = active; 340,000 compounds, 1.9% hits; AID 651965, 2013; active means well fitted falling curve with a large enough effect; inconclusive means small, poorly fitted or top-dose-only effect; inactive means no such curve, though single readings can be large or run the other way; further: the source files actives as falling curves though it sought activators and does not explain the sign; nearly all actives have a fitted effect of over 65% in size
Target sequence (P80244 whole entry, looked up): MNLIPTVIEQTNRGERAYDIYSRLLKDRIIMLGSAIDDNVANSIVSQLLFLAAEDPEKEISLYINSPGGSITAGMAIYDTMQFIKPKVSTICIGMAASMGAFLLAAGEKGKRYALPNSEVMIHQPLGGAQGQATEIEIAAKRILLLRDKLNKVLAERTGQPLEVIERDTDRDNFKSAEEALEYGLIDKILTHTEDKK
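ClpP 10 microg/mL final, pH 8 Tris/KCl buffer with BSA, glycerol, Tween-20; compound pinned in; FRET-FV substrate; RT 20 min; Ex320/Em430; ΔFRET vs ADEP 5.8 microM, DMSO, no enzyme.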
p53 reactivator: restores transcriptional activity of mutant p53. AID 504706. H1299 p53-A138V BP100-luciferase reporter, luminescence, 24 h. Potency, µM (series often up to 92.2 µM), without a hit: at the highest dose activity change, positive = activation, usual class: activators. 320,000 compounds, 0.063% hits; further: % of control where 0% means no effect; nearly all actives have a fitted effect of over 45% in size
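p53-null H1299 cells stably carrying temperature-sensitive p53-A138V and a BP100-luciferase reporter were pinned with compounds (4-point, 1:5 series) and held 24 hrs at 37 deg C. Luminescence was read 10 min after detection reagent.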
Eya2 phos inh: Eya2 (human) phosphatase inhibition | O00167 | recombinant Eya2, OMFP fluorescence dephosphorylation (OMFP is methylfluorescein phosphate) | Potency, µM (highest dose often 76.9 µM), inactives show at the highest dose activity, negative = inhibition, hits mostly inhibitors | 330,000 compounds, 0.006% hits | AID 488837; further: on the % scale 0 is the no-effect control and ±100 the full control effect
Target sequence (O00167 whole entry, looked up): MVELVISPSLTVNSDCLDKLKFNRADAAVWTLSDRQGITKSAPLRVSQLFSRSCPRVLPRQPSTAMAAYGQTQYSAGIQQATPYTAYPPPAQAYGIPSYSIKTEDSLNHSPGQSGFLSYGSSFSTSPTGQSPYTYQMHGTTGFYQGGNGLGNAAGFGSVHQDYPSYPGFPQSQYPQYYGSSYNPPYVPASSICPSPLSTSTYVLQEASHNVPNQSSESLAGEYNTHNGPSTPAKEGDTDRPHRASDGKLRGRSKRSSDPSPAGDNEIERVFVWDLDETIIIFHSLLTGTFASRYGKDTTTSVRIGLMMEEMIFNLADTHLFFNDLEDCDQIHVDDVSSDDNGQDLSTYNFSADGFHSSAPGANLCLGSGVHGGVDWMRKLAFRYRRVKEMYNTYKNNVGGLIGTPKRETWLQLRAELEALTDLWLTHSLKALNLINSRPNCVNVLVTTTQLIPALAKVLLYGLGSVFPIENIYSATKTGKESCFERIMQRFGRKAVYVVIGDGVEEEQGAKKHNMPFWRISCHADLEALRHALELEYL
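Eya2 (0.2 uM) preincubated 10 min at ambient with compound, then OMFP substrate added at 50 uM; 10 min reaction in 50 mM HEPES pH 7.5, 50 mM NaCl, 5 uM MgCl2, 0.05% BSA, 1 mM DTT. Fluorescence read at Ex 485/Em 525 nm.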
a7 integrin act: activators of alpha7 integrin expression for muscular dystrophy | alpha7betagal myoblasts, beta-gal FDG fluorescence, 48 h | Potency, µM (titrated, usually from 38.3 µM), for the others: top-dose activation, actives largely listed as activators | 350,000 compounds, 0.064% hits | AID 624291;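 further: 100% = response of the positive control SU9516; nearly all actives have a fitted effect of over 60% in size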
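alpha7betagal+/- myoblasts (passage 13, 250/well) treated 48 h at 37C with compounds at 1:260 dilution of DMSO stock. Lysed, then beta-galactosidase activity read as FDG fluorescence (ex 480/em 540) after 30 min, with pre-read for autofluorescence.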
USP2a inh: inhibitors of human ubiquitin-specific protease USP2a; O75604; USP2 core, Ub-CHOP2 coupled fluorogenic reporter, 485/531; Potency, µM (top dose mostly 38.3 µM), for inactives: at the highest dose activity change, negative = inhibition, usual class: inhibitors; 330,000 compounds, 0.01% hits; AID 463254;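 further: plate controls were DMSO wells for no effect and full inhibition by NEM control for full effect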
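Cell-free coupled assay: 10nM USP2 core preincubated 30min RT with compound in Tris-HCl pH 8.0/CaCl2/CHAPS buffer, then 25nM Ub-CHOP2 and 25nM reporter substrate; fluorescence (Ex 485/Em 531) read after 60min RT, normalized to NEM inhibition, concentration-response curves fitted.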
* = called active by the depositor. The entries come from a sample that favours hits as a whole. Unless noted, the call rests on the fitted dose curve; in most records, active means well fitted curve in the direction sought with a large enough effect; inconclusive means small, poorly fitted or top-dose-only effect, or another doubt; inactive means no such curve, though single readings can be large; an effect the other way counts as inactive or inconclusive. Potency means the concentration at half of the fitted maximal effect.

Results for O=C(C[n+]1ccccc1Cl)c1ccc2c(c1)CCCC2 ?
ClpP mod: -8%

Results for Cc1ccc(Oc2nc3ccccc3n3cccc23)cc1 ?
Mm-Cpn inhibitor: -5%; ClpP mod: 22µM*; p53 reactivator: 2%; Eya2 phos inh: 9%; a7 integrin act: -32%; USP2a inh: 0%

How did Cc1cc(N)n2nc(-c3ccccc3)cc2n1 do in these assays?
Mm-Cpn inhibitor: -1%; ClpP mod: 28µM*; p53 reactivator: inconclusive; Eya2 phos inh: -2%; a7 integrin act: 7%; USP2a inh: 1%

What do the screens show for `Cc1nnsc1-c1nc2ccccc2[nH]1`?
Mm-Cpn inhibitor: -5%; ClpP mod: 25µM*; p53 reactivator: 1%; Eya2 phos inh: 6%; a7 integrin act: -5%; USP2a inh: 0%

How did O=C(COc1ccc(-c2ccccc2)cc1)NNC(=O)Nc1ccc(F)cc1F do in these assays?
Mm-Cpn inhibitor: 1%; ClpP mod: 32µM*; p53 reactivator: -8%; Eya2 phos inh: 4%; a7 integrin act: 0%; USP2a inh: 0%

How did Cc1cccc(CN2Cc3cccc4c3[C@H](C=CC4)CC2=O)c1 do in these assays?
ClpP mod: -4%

How did O=C(c1ccccc1)N1N=C(c2ccccc2)CC1c1ccccc1[N+](=O)[O-] (centres undefined) do in these assays?
Mm-Cpn inhibitor: -1%; ClpP mod: 25µM*; p53 reactivator: 0%; Eya2 phos inh: -8%; a7 integrin act: -1%; USP2a inh: 0%

What do the screens show for `COc1ccc(CCNC(=O)c2cc(-c3ccc(C)cc3)nc3n[nH]c(-c4ccccc4)c23)cc1OC`?
ClpP mod: 13µM*

Results for O=c1[nH]c(/C=C/c2ccccn2)nc2ccccc12 ?
Mm-Cpn inhibitor: -4%; ClpP mod: -16%; p53 reactivator: 11µM*; Eya2 phos inh: 0%; a7 integrin act: 0%; USP2a inh: -9%

Results for Nc1ncnc2c1nc(Sc1ccc(Cl)cc1)n2[C@H]1OC2COP(=O)(O)O[C@@H]2C1O (some centres undefined) ?
Eya2 phos inh: 5%

How did CN(C)S(=O)(=O)c1cc(NC(=O)C2=COCCO2)ccc1Cl do in these assays?
Mm-Cpn inhibitor: 0%; ClpP mod: -3%; p53 reactivator: -2%; Eya2 phos inh: 12%; a7 integrin act: -6%; USP2a inh: -2%

What do the screens show for `O=c1c2c(nc3c(-c4ccc(Cl)cc4)c[nH]n13)CCCC2`?
Mm-Cpn inhibitor: -1%; ClpP mod: 14µM*; p53 reactivator: 8%; Eya2 phos inh: -1%; a7 integrin act: -55%; USP2a inh: -1%

What do the screens show for `O=c1nc2n(-c3ccccc3F)c3ccccc3cc-2c(=O)[nH]1`?
ClpP mod: 4%

How did COc1ccc(CNC(=O)COC(=O)c2cc(-c3ccco3)nc3ccccc23)cc1 do in these assays?
Mm-Cpn inhibitor: -3%; p53 reactivator: -1%; Eya2 phos inh: 9%; USP2a inh: inconclusive

Results for CSc1ccc(CCNC(=O)c2cc3cc(S(=O)(=O)N4CCCCC4)ccc3n2C)cc1 ?
ClpP mod: 22µM*

What do the screens show for `Clc1ccccc1-c1nnc2sc(-c3ccncc3)nn12`?
Mm-Cpn inhibitor: -3%; ClpP mod: -1%; p53 reactivator: -3%; Eya2 phos inh: 3%; a7 integrin act: 17%; USP2a inh: 1%

Results for Cc1ccc2[nH]c(=O)c(-c3noc(C(C)C)n3)cc2c1 ?
Mm-Cpn inhibitor: 2%; ClpP mod: 5%; p53 reactivator: -1%; Eya2 phos inh: -8%; a7 integrin act: 5%; USP2a inh: 2%

How did Cc1ccnc2ccc(I)cc12 do in these assays?
ClpP mod: 1%

Results for CS(=O)(=O)c1ccc(C(=O)OCC(=O)NCC2CCCO2)cc1[N+](=O)[O-] (centres undefined) ?
ClpP mod: -3%

Results for COc1ccc(S(=O)(=O)N2CCCC2)cc1C(=O)N1CCCCC1 ?
Mm-Cpn inhibitor: 3%; ClpP mod: -5%; p53 reactivator: -5%; Eya2 phos inh: 6%; a7 integrin act: 21%; USP2a inh: 1%

Results for O=C(COc1ccccc1Cl)Nc1ccc2[nH]c(=O)[nH]c2c1 ?
Mm-Cpn inhibitor: 1%; ClpP mod: 16µM*; p53 reactivator: 12%; Eya2 phos inh: 15%; a7 integrin act: 2%; USP2a inh: 1%

Results for COc1ccc2[nH]c(=O)c(CN(Cc3nnnn3Cc3ccc(F)cc3)CC3CCCO3)cc2c1 (centres undefined) ?
Mm-Cpn inhibitor: 1%; ClpP mod: inconclusive; p53 reactivator: -16%; Eya2 phos inh: -7%; a7 integrin act: 1%; USP2a inh: -2%

Results for CC1(C)Cc2c(cnn2-c2ccccc2)C(=O)/C1=N\NC(=O)c1ccccc1N ?
Mm-Cpn inhibitor: 4%; ClpP mod: 1%; p53 reactivator: 8%; Eya2 phos inh: -12%; a7 integrin act: 28%; USP2a inh: -6%

How did CC(C(=O)NC1CCCC1)N(C(=O)c1ccc(-c2ccccc2)[nH]1)c1ccccc1F (centres undefined) do in these assays?
Mm-Cpn inhibitor: 0%; ClpP mod: 32µM*; p53 reactivator: -1%; Eya2 phos inh: -5%; a7 integrin act: 2%; USP2a inh: -1%

What do the screens show for `CCN(C(=O)Cn1c(=O)n(-c2ccccc2)c(=O)c2ccc(C(=O)NCc3ccc4c(c3)OCO4)cc21)c1cccc(C)c1`?
ClpP mod: -9%

What do the screens show for `CN(C)c1ccc(C=NC2CCc3ccccc32)cc1` (centres undefined)?
ClpP mod: -25%

How did Cc1ccc(S(=O)(=O)c2cn(Cc3ccccc3F)c3cc4c(cc3c2=O)OCO4)cc1 do in these assays?
ClpP mod: -29%

How did CCC(=O)Nc1ccc(-c2cc(-c3ccccc3)nc(-c3ccc(NC(=O)CC)cc3)n2)cc1 do in these assays?
Mm-Cpn inhibitor: -5%; ClpP mod: inconclusive; p53 reactivator: -7%; Eya2 phos inh: 7%; a7 integrin act: -5%; USP2a inh: -1%

How did CCCC(=O)c1c[nH]c(C(=O)NCCCN2CCOCC2)c1 do in these assays?
Mm-Cpn inhibitor: -1%; ClpP mod: 25µM*; p53 reactivator: -3%; Eya2 phos inh: 18%; a7 integrin act: 12%; USP2a inh: 2%

How did Cc1ccc2c(c1)c(N=NC(N)=S)c(O)n2Cc1ccccc1 do in these assays?
Mm-Cpn inhibitor: -3%; ClpP mod: 25µM*; p53 reactivator: 3%; Eya2 phos inh: -2%; a7 integrin act: -10%; USP2a inh: 3%

Results for c1ccc(CSc2nnc(-c3cccs3)o2)cc1 ?
Mm-Cpn inhibitor: 1%; ClpP mod: -6%; p53 reactivator: inconclusive; Eya2 phos inh: -1%; a7 integrin act: 16%; USP2a inh: 3%

Screening results as filed in PubChem.
